The results in this text go back to ChEMBL document CHEMBL1961873, “Compounds: GSK PKIS; Assays: Nanosyn kinase panel” (2012).

Experiment [1] has as its target Mitogen-activated protein kinase 3 (Homo sapiens) (UniProt P27361). The following applies: at 1 µM.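 Further: values are mean percent inhibition of MAPK3.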
In experiment [2] the target is SRSF protein kinase 3 (Homo sapiens) (UniProt Q9UPE1). The following applies: at 0.1 µM.
Experiment [3] has the same target. The following applies: at 1 µM.
Experiment [4] has as its target Mitogen-activated protein kinase 14 (Homo sapiens) (UniProt Q16539). The following applies: at 0.1 µM.
Experiment [5] has the same target. The following applies: at 1 µM.
Experiment [6] deals with Mitogen-activated protein kinase 11 (Homo sapiens) (UniProt Q15759). The note with it: at 0.1 µM.
Experiment [7] has the same target. The following applies: at 1 µM.
The target of experiment [8] is T1, Mitogen-activated protein kinase 13 (Homo sapiens) (UniProt O15264).
T1 sequence (whole entry): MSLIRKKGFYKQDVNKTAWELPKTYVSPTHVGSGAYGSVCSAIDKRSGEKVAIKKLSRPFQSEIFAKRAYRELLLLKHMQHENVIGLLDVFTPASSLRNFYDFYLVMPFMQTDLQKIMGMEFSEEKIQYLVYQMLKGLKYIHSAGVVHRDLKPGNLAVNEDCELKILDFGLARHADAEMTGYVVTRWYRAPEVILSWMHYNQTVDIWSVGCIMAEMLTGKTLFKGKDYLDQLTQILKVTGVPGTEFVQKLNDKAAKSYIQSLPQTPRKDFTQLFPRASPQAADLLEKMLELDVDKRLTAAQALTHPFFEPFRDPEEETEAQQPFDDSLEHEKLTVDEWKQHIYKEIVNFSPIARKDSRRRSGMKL
The note with it: at 0.1 µM.

Experiment [9] addresses T1, Mitogen-activated protein kinase 13 (Homo sapiens). The following applies: at 1 µM.
In experiment [10] the target is T2, Mitogen-activated protein kinase 12 (Homo sapiens) (UniProt P53778).
T2 sequence (whole entry): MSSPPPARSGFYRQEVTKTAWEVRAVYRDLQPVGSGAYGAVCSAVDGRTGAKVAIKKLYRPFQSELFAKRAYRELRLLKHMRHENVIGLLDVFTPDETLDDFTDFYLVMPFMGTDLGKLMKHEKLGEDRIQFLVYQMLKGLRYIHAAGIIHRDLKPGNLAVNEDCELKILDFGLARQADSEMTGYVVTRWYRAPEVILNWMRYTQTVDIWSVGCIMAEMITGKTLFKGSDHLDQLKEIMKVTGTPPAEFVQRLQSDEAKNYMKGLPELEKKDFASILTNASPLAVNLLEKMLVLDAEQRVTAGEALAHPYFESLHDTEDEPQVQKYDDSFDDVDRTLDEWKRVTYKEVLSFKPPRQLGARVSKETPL
The note with it: at 0.1 µM.

Experiment [11] deals with T2, Mitogen-activated protein kinase 12 (Homo sapiens). The note with it: at 1 µM.
Experiment [12] deals with SRSF protein kinase 1 (Homo sapiens) (UniProt Q96SB4). The note with it: at 0.1 µM.
Experiment [13] has the same target. The following applies: at 1 µM.
Experiment [14] has as its target Phosphatidylinositol 4,5-bisphosphate 3-kinase catalytic subunit alpha isoform (Homo sapiens) (UniProt P42336). The note with it: at 0.1 µM.
Experiment [15] has the same target. The following applies: at 1 µM.
Experiment [16] has as its target T3, Phosphatidylinositol 4,5-bisphosphate 3-kinase catalytic subunit delta isoform (Homo sapiens) (UniProt O00329).
T3 sequence (whole entry): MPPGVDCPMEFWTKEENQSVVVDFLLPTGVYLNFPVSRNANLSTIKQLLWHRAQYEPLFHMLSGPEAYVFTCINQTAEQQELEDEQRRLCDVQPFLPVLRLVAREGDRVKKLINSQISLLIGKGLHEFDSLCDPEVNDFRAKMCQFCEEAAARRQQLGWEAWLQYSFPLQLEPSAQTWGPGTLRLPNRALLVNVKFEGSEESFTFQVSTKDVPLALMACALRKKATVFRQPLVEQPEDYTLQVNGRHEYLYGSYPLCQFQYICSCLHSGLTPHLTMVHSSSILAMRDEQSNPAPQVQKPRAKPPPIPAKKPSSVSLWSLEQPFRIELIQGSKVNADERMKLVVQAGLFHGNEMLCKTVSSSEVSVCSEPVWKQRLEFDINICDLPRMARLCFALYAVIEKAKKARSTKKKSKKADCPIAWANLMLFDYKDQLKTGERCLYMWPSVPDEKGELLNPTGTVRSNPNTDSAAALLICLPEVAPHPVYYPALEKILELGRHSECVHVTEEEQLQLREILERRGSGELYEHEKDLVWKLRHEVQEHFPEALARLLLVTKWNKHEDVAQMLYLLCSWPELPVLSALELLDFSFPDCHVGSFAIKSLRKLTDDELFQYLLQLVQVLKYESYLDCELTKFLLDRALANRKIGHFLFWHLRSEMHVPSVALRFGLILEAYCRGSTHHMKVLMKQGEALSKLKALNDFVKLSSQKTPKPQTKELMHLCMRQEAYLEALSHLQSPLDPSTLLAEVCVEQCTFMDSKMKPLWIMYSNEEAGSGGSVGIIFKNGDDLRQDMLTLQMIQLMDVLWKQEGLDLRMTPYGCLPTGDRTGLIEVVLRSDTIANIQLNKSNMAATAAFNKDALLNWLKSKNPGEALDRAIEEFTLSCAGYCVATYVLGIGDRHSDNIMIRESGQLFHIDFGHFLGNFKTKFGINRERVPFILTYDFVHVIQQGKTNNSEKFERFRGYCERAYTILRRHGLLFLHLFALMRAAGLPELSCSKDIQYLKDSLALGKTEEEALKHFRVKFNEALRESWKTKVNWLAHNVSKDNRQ
The note with it: at 0.1 µM.

For experiment [17], the target named is T3, Phosphatidylinositol 4,5-bisphosphate 3-kinase catalytic subunit delta isoform (Homo sapiens). The following applies: at 1 µM.
Experiment [18] addresses Phosphatidylinositol 4-kinase beta (Homo sapiens) (UniProt Q9UBF8). The note with it: at 0.1 µM.
Experiment [19] shares this target. The following applies: at 1 µM.
Experiment [20] concerns the target Sphingosine kinase 1 (Homo sapiens) (UniProt Q9NYA1). The note with it: at 0.1 µM.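 Further: mean percent inhibition of SPHK1 activity, measured within the GSK PKIS screening panel.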

Chain of Phosphatidylinositol 4,5-bisphosphate 3-kinase catalytic subunit alpha isoform (Homo sapiens) (P42336 whole entry, canonical isoform): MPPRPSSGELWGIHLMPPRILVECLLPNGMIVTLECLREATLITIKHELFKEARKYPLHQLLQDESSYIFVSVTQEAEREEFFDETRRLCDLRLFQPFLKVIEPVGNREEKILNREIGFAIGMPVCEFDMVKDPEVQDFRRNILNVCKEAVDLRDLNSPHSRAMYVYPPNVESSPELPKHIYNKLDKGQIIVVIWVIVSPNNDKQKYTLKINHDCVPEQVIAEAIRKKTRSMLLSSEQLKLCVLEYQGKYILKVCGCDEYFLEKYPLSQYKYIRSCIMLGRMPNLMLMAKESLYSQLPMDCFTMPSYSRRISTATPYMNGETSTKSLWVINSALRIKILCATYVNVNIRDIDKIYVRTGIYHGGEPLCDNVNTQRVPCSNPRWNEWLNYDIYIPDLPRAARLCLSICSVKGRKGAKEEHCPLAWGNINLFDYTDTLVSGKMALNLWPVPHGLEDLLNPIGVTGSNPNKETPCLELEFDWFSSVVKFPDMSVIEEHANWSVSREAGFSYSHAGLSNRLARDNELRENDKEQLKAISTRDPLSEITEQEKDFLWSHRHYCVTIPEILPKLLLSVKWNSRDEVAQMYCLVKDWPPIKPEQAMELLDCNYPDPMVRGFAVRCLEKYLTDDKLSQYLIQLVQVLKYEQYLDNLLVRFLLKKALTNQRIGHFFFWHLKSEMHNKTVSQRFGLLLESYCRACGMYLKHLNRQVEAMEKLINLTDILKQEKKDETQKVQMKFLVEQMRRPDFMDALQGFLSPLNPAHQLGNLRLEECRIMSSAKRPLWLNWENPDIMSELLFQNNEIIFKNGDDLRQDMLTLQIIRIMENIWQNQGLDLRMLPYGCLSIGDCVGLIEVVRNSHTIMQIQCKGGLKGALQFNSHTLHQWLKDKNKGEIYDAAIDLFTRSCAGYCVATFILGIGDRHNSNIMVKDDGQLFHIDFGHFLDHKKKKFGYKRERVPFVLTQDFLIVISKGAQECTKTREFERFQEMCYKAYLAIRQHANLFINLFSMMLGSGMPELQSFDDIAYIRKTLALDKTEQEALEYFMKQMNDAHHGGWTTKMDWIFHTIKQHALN
Chain of Mitogen-activated protein kinase 14 (Homo sapiens) (Q16539 whole entry): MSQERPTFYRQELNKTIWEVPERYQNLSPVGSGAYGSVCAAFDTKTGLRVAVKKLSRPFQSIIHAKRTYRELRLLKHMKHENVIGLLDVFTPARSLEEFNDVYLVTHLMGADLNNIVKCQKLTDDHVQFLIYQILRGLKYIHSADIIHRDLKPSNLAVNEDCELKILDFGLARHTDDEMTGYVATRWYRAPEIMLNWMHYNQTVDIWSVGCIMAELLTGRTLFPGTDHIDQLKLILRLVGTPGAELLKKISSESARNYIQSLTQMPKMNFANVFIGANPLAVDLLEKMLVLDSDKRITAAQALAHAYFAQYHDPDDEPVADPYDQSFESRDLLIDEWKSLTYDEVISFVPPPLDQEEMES
Chain of Mitogen-activated protein kinase 11 (Homo sapiens) (Q15759 whole entry): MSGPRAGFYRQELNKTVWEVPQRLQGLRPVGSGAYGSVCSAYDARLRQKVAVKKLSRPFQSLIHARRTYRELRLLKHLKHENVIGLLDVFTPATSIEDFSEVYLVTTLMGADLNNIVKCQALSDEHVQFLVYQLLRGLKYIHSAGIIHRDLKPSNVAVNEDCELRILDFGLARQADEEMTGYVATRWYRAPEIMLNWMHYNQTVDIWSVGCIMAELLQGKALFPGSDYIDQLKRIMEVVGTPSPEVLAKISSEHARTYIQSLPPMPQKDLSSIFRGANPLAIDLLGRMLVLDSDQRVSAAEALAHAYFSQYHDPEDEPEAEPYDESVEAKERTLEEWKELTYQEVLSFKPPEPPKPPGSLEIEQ
Chain of Sphingosine kinase 1 (Homo sapiens) (Q9NYA1 whole entry): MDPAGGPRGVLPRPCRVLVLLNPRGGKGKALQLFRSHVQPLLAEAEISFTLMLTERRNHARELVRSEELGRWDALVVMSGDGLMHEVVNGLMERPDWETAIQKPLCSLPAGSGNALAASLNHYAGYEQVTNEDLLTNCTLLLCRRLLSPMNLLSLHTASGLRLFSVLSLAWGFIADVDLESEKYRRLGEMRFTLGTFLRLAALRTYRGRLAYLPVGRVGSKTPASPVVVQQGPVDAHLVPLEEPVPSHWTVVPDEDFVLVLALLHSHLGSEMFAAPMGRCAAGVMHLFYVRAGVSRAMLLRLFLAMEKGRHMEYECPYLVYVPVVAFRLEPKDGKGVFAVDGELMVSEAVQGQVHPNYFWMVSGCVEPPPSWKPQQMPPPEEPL
Chain of Mitogen-activated protein kinase 3 (Homo sapiens) (P27361 whole entry): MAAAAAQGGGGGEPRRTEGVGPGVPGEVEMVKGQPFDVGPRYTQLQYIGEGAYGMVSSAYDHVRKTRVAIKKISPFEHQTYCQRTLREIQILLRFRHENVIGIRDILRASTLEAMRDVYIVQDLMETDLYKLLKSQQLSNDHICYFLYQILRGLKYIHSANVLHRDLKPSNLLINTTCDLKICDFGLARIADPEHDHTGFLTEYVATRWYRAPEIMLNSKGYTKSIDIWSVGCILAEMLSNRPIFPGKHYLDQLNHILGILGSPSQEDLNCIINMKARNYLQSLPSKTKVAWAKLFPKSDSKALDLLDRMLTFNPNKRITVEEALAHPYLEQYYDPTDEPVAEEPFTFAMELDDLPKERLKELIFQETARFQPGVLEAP
Chain of SRSF protein kinase 3 (Homo sapiens) (Q9UPE1 whole entry): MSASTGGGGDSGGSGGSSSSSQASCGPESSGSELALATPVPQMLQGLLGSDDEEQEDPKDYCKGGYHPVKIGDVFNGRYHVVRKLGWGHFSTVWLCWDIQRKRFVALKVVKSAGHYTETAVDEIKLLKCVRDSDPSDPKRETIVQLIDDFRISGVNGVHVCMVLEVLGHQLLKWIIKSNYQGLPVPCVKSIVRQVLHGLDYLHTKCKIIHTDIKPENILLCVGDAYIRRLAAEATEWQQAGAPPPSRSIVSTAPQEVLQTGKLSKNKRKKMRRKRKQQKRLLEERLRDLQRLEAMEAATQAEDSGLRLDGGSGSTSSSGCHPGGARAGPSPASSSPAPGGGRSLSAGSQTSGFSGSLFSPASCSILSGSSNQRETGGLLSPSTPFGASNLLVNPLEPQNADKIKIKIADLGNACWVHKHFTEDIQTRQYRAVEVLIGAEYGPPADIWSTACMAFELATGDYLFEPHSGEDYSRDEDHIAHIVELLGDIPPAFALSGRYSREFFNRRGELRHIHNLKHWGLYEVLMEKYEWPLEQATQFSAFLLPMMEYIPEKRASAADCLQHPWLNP
Chain of Phosphatidylinositol 4-kinase beta (Homo sapiens) (Q9UBF8 2-816 limits assumed): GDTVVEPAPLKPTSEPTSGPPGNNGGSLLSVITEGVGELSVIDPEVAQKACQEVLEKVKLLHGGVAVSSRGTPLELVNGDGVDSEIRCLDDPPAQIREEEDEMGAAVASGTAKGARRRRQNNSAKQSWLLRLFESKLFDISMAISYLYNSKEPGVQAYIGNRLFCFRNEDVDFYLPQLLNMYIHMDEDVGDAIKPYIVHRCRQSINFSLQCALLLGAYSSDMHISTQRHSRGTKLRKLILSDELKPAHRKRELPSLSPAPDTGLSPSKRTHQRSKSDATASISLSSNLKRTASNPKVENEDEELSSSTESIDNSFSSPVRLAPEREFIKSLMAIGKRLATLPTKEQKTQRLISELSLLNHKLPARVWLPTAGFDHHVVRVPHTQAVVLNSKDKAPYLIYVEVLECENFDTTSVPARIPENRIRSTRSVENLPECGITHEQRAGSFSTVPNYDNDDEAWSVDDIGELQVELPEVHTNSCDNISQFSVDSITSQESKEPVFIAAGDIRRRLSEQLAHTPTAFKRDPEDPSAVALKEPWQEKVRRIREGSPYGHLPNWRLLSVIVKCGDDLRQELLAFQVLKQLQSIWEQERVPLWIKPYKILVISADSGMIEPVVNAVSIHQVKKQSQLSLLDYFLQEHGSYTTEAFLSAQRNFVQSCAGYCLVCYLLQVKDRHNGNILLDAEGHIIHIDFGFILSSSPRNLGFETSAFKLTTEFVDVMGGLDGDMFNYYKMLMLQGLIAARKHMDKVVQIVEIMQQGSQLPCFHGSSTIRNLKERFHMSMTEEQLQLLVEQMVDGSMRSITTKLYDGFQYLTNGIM
Chain of SRSF protein kinase 1 (Homo sapiens) (Q96SB4 whole entry): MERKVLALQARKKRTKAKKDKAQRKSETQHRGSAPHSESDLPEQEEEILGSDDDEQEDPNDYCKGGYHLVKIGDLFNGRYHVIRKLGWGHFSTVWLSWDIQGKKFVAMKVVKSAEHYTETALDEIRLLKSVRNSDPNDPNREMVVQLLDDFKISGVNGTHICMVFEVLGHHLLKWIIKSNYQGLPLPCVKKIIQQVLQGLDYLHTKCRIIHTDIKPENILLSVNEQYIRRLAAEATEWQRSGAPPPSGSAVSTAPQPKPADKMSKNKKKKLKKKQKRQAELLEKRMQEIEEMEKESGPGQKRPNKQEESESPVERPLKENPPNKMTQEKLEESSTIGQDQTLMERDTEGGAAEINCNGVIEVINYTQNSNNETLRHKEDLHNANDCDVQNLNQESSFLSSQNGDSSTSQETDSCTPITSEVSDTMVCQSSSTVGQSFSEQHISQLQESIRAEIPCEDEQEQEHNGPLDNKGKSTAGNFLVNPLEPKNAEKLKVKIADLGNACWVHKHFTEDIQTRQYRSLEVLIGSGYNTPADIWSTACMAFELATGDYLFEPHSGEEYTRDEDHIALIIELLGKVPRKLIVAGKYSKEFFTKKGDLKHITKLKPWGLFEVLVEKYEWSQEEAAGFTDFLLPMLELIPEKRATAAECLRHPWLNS

The inhibition is the change of the read-out against control, counted positive when it falls. Take `CC(C)(CO)CNC(=O)c1ccc2c(c1)/C(=N/Nc1ccc(S(N)(=O)=O)cc1)C(=O)N2`: the inhibition in experiment [1] is 16.6%; in experiment [2], -0.87%; in experiment [3] it was -1.79%; in [4], 2.1%; in experiment [5] it was 1.84%; in [6] it was 2.96%. For the same compound, the inhibition in [7] was 9.13%; in experiment [8], -0.56%; in experiment [9], 0.83%; in experiment [10] it was -0.2%; in experiment [11], 0.79%; in experiment [12], -1.95%. Also, the inhibition is -1.91% in experiment [13]; -2.03% in [14]; -1.12% in experiment [15]; -0.73% in [16]; 2.18% in experiment [17]; -1.03% in [18]. Further, the inhibition was -0.32% in experiment [19] and 0.09% in experiment [20].

`COc1ccc(-c2oc3ncnc(N)c3c2-c2ccc(NC(=O)Nc3cc(C(F)(F)F)ccc3F)cc2)cc1`: the inhibition amounted to 4.66% in [1]; 2.74% in experiment [2]; 48.7% in [3]; 4.62% in [4]; 30.4% in experiment [5]; 5.32% in [6]. For the same compound, the inhibition in experiment [7] was 37.8%; in experiment [8], 1.95%; in [9] it was 15.3%; in experiment [10] it was -3.37%; in experiment [11], 17.6%; in experiment [12], 1.18%. Also, the inhibition stood at 34.5% in [13]; 2.34% in experiment [14]; 20.6% in [15]; 2.28% in experiment [16]; 22.4% in experiment [17]; 6.88% in [18]. The inhibition in experiment [19] was determined as 5.84%; in [20], 0.16%.

On to `COc1cc2ncn(-c3cc(OCc4ccccc4C(F)(F)F)c(C(=O)N(C)C)s3)c2cc1OC`, for which the inhibition in experiment [1] is -0.07%; in experiment [2] it was -2.08%; in experiment [3], -1.83%; in experiment [4], 7.43%; in experiment [5], 1.82%; in experiment [6], -4.05%. Also, the inhibition in experiment [7] was 1.82%; in experiment [8], -0.21%; in experiment [9], 0.14%; in experiment [10], 0.9%; in experiment [11], 0.94%; in experiment [12], -1.25%. Moreover, the inhibition is -2.46% in [13]; 0.78% in experiment [14]; 1.16% in experiment [15]; 0.51% in [16]; 2.3% in experiment [17]; 2.07% in experiment [18]. Further, the inhibition in experiment [19] was found to be 0.96%; in experiment [20], 2.3%.

For the compound `Fc1ccc(-c2nn3ncccc3c2-c2ccnc(Nc3ccc4c(c3)OCCO4)n2)cc1`, the inhibition was 11.3% in [1]; -0.97% in experiment [2]; -1.91% in [3]; 72% in [4]; 92.8% in experiment [5]; 48.6% in experiment [6]. Further, the inhibition in experiment [7] was 78.7%; in experiment [8], 3.53%; in [9], 6.19%; in [10] it was 2.92%; in experiment [11], 4.06%; in experiment [12] it was -3.43%. The inhibition in [13] is -6.44%; in experiment [14] it was 3.44%; in experiment [15], 6.99%; in experiment [16] it was 3.64%; in experiment [17] it was 9.87%; in experiment [18] it was -5.48%. The inhibition was -0.74% in [19] and 1.29% in experiment [20].

`CNC(=O)c1cc(-c2ccc(F)cc2)cc(-c2ccc(S(=O)(=O)N3CCCC3)cc2)c1N`: the inhibition in experiment [1] is 1.92%; in experiment [2] it was -1.6%; in experiment [3], -0.52%; in experiment [4], 4.95%; in [5], 4.5%; in [6], 1.39%. Moreover, the inhibition was 3.19% in experiment [7]; 3.39% in experiment [8]; 2.91% in experiment [9]; 2.77% in [10]; 2.47% in experiment [11]; -2.58% in experiment [12]. Besides, the inhibition was -1.56% in experiment [13]; 2.34% in [14]; 1.39% in experiment [15]; 0.79% in experiment [16]; 1.11% in [17]; -2.09% in experiment [18]. In addition, the inhibition was 1.93% in experiment [19] and -0.85% in experiment [20].

On to `c1cc(-c2cnn3nc(N4CCOCC4)ccc23)nc(NC2CC2)n1`, for which the inhibition amounted to 3.9% in experiment [1]; 2.15% in experiment [2]; 9.24% in experiment [3]; 6.66% in experiment [4]; 16.6% in experiment [5]; 3.09% in experiment [6]. Moreover, the inhibition in experiment [7] is 13.1%; in [8], 6.27%; in [9], 19.7%; in experiment [10] it was 0.63%; in experiment [11], 13.6%; in [12] it was -1.17%. Moreover, the inhibition was 1.29% in experiment [13]; 2.09% in experiment [14]; 6.22% in experiment [15]; 1.85% in [16]; 4.21% in [17]; 0.77% in experiment [18]. In addition, the inhibition was 21% in [19] and -1.93% in experiment [20].
